GALK inh – inhibitors of human galactokinase | P51570 | Purified GALK, Kinase-Glo residual ATP luminescence | Potency, µM (doses to about 57.5 µM), for the others: at the top dose activity change, negative = inhibition, actives largely listed as inhibitors | hit rate 0.007% among 270,000; note: potency is the fitted concentration of half-maximal effect
Target sequence (P51570 whole entry, looked up): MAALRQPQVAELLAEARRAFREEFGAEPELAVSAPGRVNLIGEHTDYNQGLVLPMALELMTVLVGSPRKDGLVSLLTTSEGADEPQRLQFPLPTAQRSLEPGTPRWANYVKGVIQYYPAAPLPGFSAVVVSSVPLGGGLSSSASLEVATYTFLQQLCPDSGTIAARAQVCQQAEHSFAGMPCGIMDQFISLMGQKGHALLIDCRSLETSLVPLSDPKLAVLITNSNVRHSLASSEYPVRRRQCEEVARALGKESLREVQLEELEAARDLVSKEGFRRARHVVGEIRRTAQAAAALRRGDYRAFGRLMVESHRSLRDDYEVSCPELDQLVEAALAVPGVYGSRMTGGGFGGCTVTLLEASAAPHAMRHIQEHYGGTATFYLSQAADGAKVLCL
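Compounds were pin-transferred into ATP buffer (35 uM final), then GALK plus galactose (5 nM, 100 uM final) was added. After 1 h at room temperature, Kinase-Glo Plus was added and luminescence read after 10 min.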
LDHA inh – blocks human lactate dehydrogenase A | P00338 | purified LDHA, NADH/diaphorase-resazurin fluorescence; hits give low values | activity change, % (values are at about 110 or 230 µM) | hit rate 0.15% among 480,000; in the data active = activity change below about -30%; inconclusive = mostly about -25% to -30%;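 note: plate controls were DMSO wells for no effect and wells without enzyme for full effect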
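Human LDH5 (2 nM) was incubated with 0.06 mM NADH and 0.2 mM pyruvate for 5 min at room temperature in Tris pH 7.4. Remaining NADH was coupled through diaphorase/resazurin, and resorufin fluorescence was read at 0 and 20 min.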
a7 integrin act – integrin-mediated muscular dystrophy alleviation activation; alpha7betagal myoblasts, beta-gal FDG fluorescence, 48 h; Potency, µM (titrated, usually from 38.3 µM), inactives show top-dose activation, most hits filed as activators; hit rate 0.064% among 350,000;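 note: potency is the fitted concentration of half-maximal effect; 100% = response of the positive control SU9516; nearly all actives have a fitted effect of over 60% in size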
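Alpha7betagal+/- myoblasts (passage 13) were plated 16-24 hr, then exposed to compounds (1:260 dilution of DMSO stock) for 48 hours at 37C. After MPER lysis, β-galactosidase reporter activity was read as FDG fluorescence (ex 480/em 540) after 30 minutes.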
TrxR1 substrate – rat thioredoxin reductase 1 substrate activity. hit rate 0.01% among 390,000. purified TrxR1 substrate turnover, NADPH consumption readout. Potency, µM (series often up to 114 µM), for the others: at the highest dose activity change, negative = substrate turnover; note: potency is the fitted concentration of half-maximal effect; nearly all actives have a fitted effect of over 50% in size
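Rat TrxR1, dispensed at 90 nM, was prereduced with 400 uM NADPH (final) for 5 min at ~22 deg C, then incubated with compound 15 min before 400 uM selenite. A first-read NADPH fluorescence drop versus no-compound background flagged substrates.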
rTrxR1 inhibitor – rat TrxR1 inhibition; O89049; recombinant rTrxR1, NADPH fluorescence consumption, selenite substrate; Potency, µM (titrated, usually from 114 µM), for the others: top-dose activity change, negative = inhibition, usual class: inhibitors; hit rate 1% among 390,000; AID 588453; note: potency is the fitted concentration of half-maximal effect; nearly all actives have a fitted effect of over 65% in size
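Rat TrxR1 (90 nM in the dispensed reagent) was pre-reduced with 400 uM NADPH for 5 min at room temperature, then incubated with compound for 15 min. After 400 uM selenite was added, NADPH fluorescence (Ex 340/Em 450 nm) was followed for 8 min.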
PI4K2A block – PI4K2A (human) kinase inhibition; hit rate 0.13% among 420,000; AID 1346378; purified PI4K2A, ADP-Glo luminescence, 1 h; hits give low values; activity change, negative = inhibition, % at 76.9 µM; Q9BTU6; in the data active = activity change below about -50%; inconclusive = mostly about -30% to -49%;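 note: -100% = wells without enzyme as full effect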
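ADP-Glo luminescence measured ADP generated by PI4K2A enzyme (4 ug/mL before mixing) with 1.2 mM PI substrate (pre-mix) and 300 microM ATP (pre-mix). Tris pH7.5 buffer with MgCl2, Triton X-100; 1 h reaction at ambient temperature.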
* hit, by the source's call; i = inactive; u = inconclusive; x = no result shown; ! = not confirmed by another sample; [ ] = dose if it differs, or a comment. The list is not random: actives were taken first. Their share in the collection is about 1.1%. Unless noted, calls come from the whole dose curve; as a rule, active = well fitted curve in the direction sought with a large enough effect; inconclusive = small, poorly fitted or top-dose-only effect, or another doubt; inactive = no such curve, though single readings can be large; an effect the other way counts as inactive or inconclusive. Unless noted, % is set by controls: 0 for no effect and ±100 for the full control effect.

SMILES	GALK inh	LDHA inh	a7 integrin act	TrxR1 substrate	rTrxR1 inhibitor	PI4K2A block
O=C(c1ccncc1)N1CCN(C2CCC(c3ccccc3)CC2)CC1 (stereo unspecified)	1%	-32*	-1%	-10%	-22%	-1
COc1ccccc1Nc1ccc2c(O)cc(S(=O)(=O)O)cc2c1	x	29	u	-1%	u	-59*
CCN(CC)C(=O)Cc1c(OC)ccc2cc(Br)ccc12	-2%	1	10%	-5%	-6%	2
COc1ccc(-c2nc3c(=O)n(C)c(=O)nc-3n(C)n2)cc1	x	22	x	u	u	x
CC(NC(=O)c1cccc(CS(C)(=O)=O)c1)c1ccccc1 (stereo unspecified)	x	4	x	x	x	x
COc1ccc(Nc2nc(N3CCOCC3)nc3c2cnn3C)cc1	x	-4	x	x	x	x
CCc1ccc(S(=O)(=O)/N=C2\C=CC(=O)c3ccccc32)cc1	4%	x	x	x	x	x
COc1cc(CN(C(=O)COc2ccccc2C)c2ccccn2)cc(OC)c1OC	x	12	x	x	x	x
O=C1CCCN1CCCNCC(=O)N1c2ccccc2Sc2ccccc21	-2%	-41*	14%	3%	6%	-9
S=c1[nH]nc(-c2cc(-c3ccccn3)nc3ccccc23)o1	-7%	-3	-24%	-8%	56µM*	13
COc1ccc(CNC(=O)c2nn(-c3ccccc3C)c(=O)cc2OC)cc1	x	2	x	x	x	x
COCCOc1nc2c(c(=O)n(C)c(=O)n2C)n1C(C)c1ccccc1 (stereo unspecified)	x	-36*	x	x	x	x
Cc1cccc(C)c1NC(=O)CNC(=O)Cc1nc(-c2ccccc2)oc1C	x	-3	x	x	x	x
O=C(NCCc1ccccc1)C(c1cccs1)N(C(=O)c1csnn1)C1CC1 (stereo unspecified)	3%	-5	0%	12%	24%	-5
CC(=O)NC1=NN(C(C)=O)C(c2ccccc2OCc2ccccc2Cl)S1 (stereo unspecified)	x	-1	x	x	x	x
CNC(CC(=O)c1ccc([N+](=O)[O-])cc1)C(Cl)(Cl)Cl (stereo unspecified)	2%	20	u	u	0.63µM*	-1
Oc1cc(O)c(CN2CCOCC2)cc1CN1CCOCC1	x	12	-14%	-4%	11µM*	-3
O=S(=O)(CCSc1ccccn1)c1nc2ccccc2s1	-3%	1	-55%	-3%	14µM*	57
COc1cccc(C(=O)Nc2ccc3oc(-c4ccc(F)cc4)cc(=O)c3c2)c1	x	-35*	x	x	x	x
Cc1ccc(NC(=O)CN2C(=O)N/C(=C\c3cccn3-c3ccc(C(=O)O)cc3)C2=O)cc1	x	-22	x	x	x	x
Cc1ccccc1C1N=C(Nc2nc3ccccc3o2)NC2=C1C(=O)CC(C)(C)C2 (stereo unspecified)	x	-2	x	x	x	x
CC(=O)c1ccc(NC(=O)c2nn(C(C)C)c(=O)c3ccccc23)cc1	x	3	x	x	x	x
COc1ccc(C(Nc2cc(C)ccn2)c2ccc3ccc(C)nc3c2O)cc1 (stereo unspecified)	0%	3	-17%	3%	14µM*	-7
Clc1sc(C=Nc2cccc3ccccc23)c(Cl)c1Cl	x	26	x	x	x	x
CCC(C)(C(=O)NC1CCCC1)N(Cc1cccs1)C(=O)CNC(=O)c1ccccc1 (stereo unspecified)	x	-1	x	x	x	x
SMILES	GALK inh	LDHA inh	a7 integrin act	TrxR1 substrate	rTrxR1 inhibitor	PI4K2A block
Cn1c2ccccc2c2c(C(=O)NCc3ccco3)cn(C3CCCCC3)c(=O)c21	-1%	13	-11%	23%	20µM*	-16
NC(=S)NCc1ccccc1Cl	x	-1	x	x	x	x
CC(C)(C)SCC(=O)NCC1CCN(c2ccccc2)C1 (stereo unspecified)	x	18	x	x	x	x
CCCC(=O)N(c1ccc2oc(=O)sc2c1)S(=O)(=O)c1ccccc1	-1%	-2	-45%	3%	21%	-50*
Nc1ncnc(Nc2ccc(S(N)(=O)=O)cc2)n1	-2%	-1	15%	0%[57.1 µM]	-1%[2.29 µM]	-65*
CN=c1nc(-c2ccccc2)n(-c2ccccc2)s1	x	-8	x	9%[57.1 µM]	u	-5
COC(=O)c1sc(N)c(C#N)c1C	x	1	x	x	x	x
COc1cccc(NC(=O)CN2CCN(C(=O)c3ccco3)CC2)c1	1%	6	8%	9%	71µM*	-3
O=C(O)c1ccc(N/N=C/c2ccnc3ccccc23)cc1	-4%	-37*	38%	-15%	5%	-7
Cc1ccccc1CCNC(=O)c1ccc2c(c1)CCCC2	x	13	x	x	x	x
O=C1CCCC2=C1C(c1ccco1)Nc1ccc3ccccc3c12 (stereo unspecified)	3%	16	16%	27%	40µM*	-13
CCOC(=O)CCCCC(=O)c1[nH]c(=O)[nH]c1CSc1nc2ccccc2[nH]1	-3%	-8	-16%	-2%	3.2µM*	-1
CCn1c(C)[n+](CC)c2ccc(S(=O)(=O)N(C)C)cc21	13%	-13	7%	-1%[57.1 µM]	4%[57.1 µM]	-1
Cc1ccccc1NC(=O)CSc1nnc(-c2ccco2)c(-c2ccco2)n1	4%	13	-34%	0%	2.5µM*	u
CCOc1ccc2ccccc2c1C1NC(=O)N(C)C(C)=C1C(=O)OCCOC (stereo unspecified)	-1%	-6	6.3µM*	-3%	11%	-3
COc1cc2oc(=O)c(CC(=O)N3CCC(O)(c4ccc(Cl)cc4)CC3)c(C)c2cc1OC	x	0	x	x	x	x
CN(C)/C=C1/C=C(c2ccccc2)OC1=O	2%	17	13%	-3%	22µM*	0
CCN1CCC(O)(/C=C/c2ccc(C(C)C)cc2)C(C(=O)/C=C/c2ccc(C(C)C)cc2)C1 (stereo unspecified)	x	2	-58%	-14%	7.9µM*	24
Cc1ccc(S(=O)(=O)CCC(=O)OCC(=O)NCCc2ccc(F)cc2)cc1	x	-3	-1%	0%	12%	3
CCOc1ccc(Cc2c(O)nc(SC)[nH]c2=O)cc1	x	-1	-3%	x	x	0
CC1Oc2ccccc2N(CC(=O)N(Cc2ccccc2)Cc2ccccn2)C1=O (stereo unspecified)	-2%	3	-18%	2%	15%	-71*
O=C(CSc1nnc(-c2ccncc2)n1-c1ccc(Cl)cc1)NCc1ccc2c(c1)OCO2	x	-4	x	x	x	x
CCOc1ccc2[nH]c(=O)c(C(c3nnnn3Cc3ccco3)N3CCCC(C)C3)cc2c1 (stereo unspecified)	-2%	0	u	17%[57.1 µM]	13µM*	1
COc1ccc(OC)c(C(=O)c2oc3cc(NC(=O)C4CC4)ccc3c2C)c1	x	-19	x	x	x	x
Cc1cc(-c2onc(C)c2C(=O)N/N=C/c2ccccc2)no1	0%	0	-14%	6%	27%	4
CCOc1cc(/C=C2\NC(=O)NC2=O)cc([N+](=O)[O-])c1O	x	-1	22%	-11%	50µM*	-2
CC(=O)c1cccc(OCc2cc(C(=O)N3C[C@@H](C)O[C@@H](C)C3)no2)c1	0%	-3	7%	6%	10µM*	9
Cc1ccc(S(=O)(=O)c2ncccc2N)cc1	-3%	-6	16%	5%[2.29 µM]	17%[2.29 µM]	1
CCN(Cc1ccncc1)Cc1c(O)ccc2cc(Br)ccc12	-1%	27	0%	9%[57.1 µM]	7.9µM*	-6
O=S(=O)(NC(=S)NC1CCCCC1)c1ccc(Br)cc1	-4%	-9	3%	13%	2.8µM*	1
